Measured values: PubChem BioAssay AID1159580 (chemical genetic matrix, 2015)
About 2,000 (36%) of roughly 5,500 compounds were called active. Roughly 18% stayed inconclusive and do not appear here. Rule as the data show it: active = normalized growth mostly below about 0.91 (no sharp cut-off); inconclusive = no clear call, values can overlap the other calls; inactive = mostly above about 0.92. Some of the results follow.

Experiment: chemical genetic growth profiling, strain panel (AID 1159580);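 also: tested at 20 µM; growth read once vehicle control cultures reached saturation at 30 °C; 1 = growth at the plate median or of vehicle wells; lower values mean less growth of the strain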
Settings: growth OD

Measured: normalized growth

CC12CCC3c4ccc(OCc5ccccc5)cc4CCC3C1C[C@@H](O)[C@@H]2O (stereo partly specified)
inactive: S. cerevisiae deletion strains, locus YBR021W, strain FUR4, hits give low values 0.995
active: S. cerevisiae deletion strains, locus YBR229C, strain ROT2, hits give low values 0.0599 | S. cerevisiae deletion strains, locus YCL029C, strain bik1, hits give low values 0.0651 | S. cerevisiae deletion strains, locus YDL035C, strain GPR1, hits give low values 0.1 | S. cerevisiae deletion strains, locus YDL074C, strain BRE1, hits give low values 0.0834 | S. cerevisiae deletion strains, locus YDL101C, strain DUN1, hits give low values 0.0689 | S. cerevisiae deletion strains, locus YDL134C, strain PPH21, hits give low values 0.055 | S. cerevisiae deletion strains, locus YDL185W, strain tfp1, hits give low values 0.058 | S. cerevisiae deletion strains, locus YDL192W, strain arf1, hits give low values 0.0627 | S. cerevisiae deletion strains, locus YDR101C, strain arx1, hits give low values 0.127 | S. cerevisiae deletion strains, locus YDR150W, strain NUM1, hits give low values 0.355 | S. cerevisiae deletion strains, locus YDR162C, strain NBP2, hits give low values 0.0538 | S. cerevisiae deletion strains, locus YDR318W, strain mcm21, hits give low values 0.076 | S. cerevisiae deletion strains, locus YDR388W, hits give low values 0.066 | S. cerevisiae deletion strains, locus YDR502C, strain sam2, hits give low values 0.0938 | S. cerevisiae deletion strains, locus YEL061C, strain CIN8, hits give low values 0.0518 | S. cerevisiae deletion strains, locus YER110C, hits give low values 0.0937 | S. cerevisiae deletion strains, locus YER155C, strain BEM2, hits give low values 0.0637 | S. cerevisiae deletion strains, locus YER167W, strain BCK2, hits give low values 0.0557 | S. cerevisiae deletion strains, locus YGL078C, strain dbp3, hits give low values 0.106 | S. cerevisiae deletion strains, locus YGL086W, strain mad1, hits give low values 0.0655 | S. cerevisiae deletion strains, locus YGL248W, strain PDE1, hits give low values 0.0599 | S. cerevisiae deletion strains, locus YGR135W, strain pre9, hits give low values 0.265 | S. cerevisiae deletion strains, locus YGR252W, strain gcn5, hits give low values 0.133 | S. cerevisiae deletion strains, locus YHR030C, strain SLT2, hits give low values 0.0559 | S. cerevisiae deletion strains, locus YHR079C, strain IRE1 (second series), hits give low values 0.0829 | S. cerevisiae deletion strains, locus YHR094C, strain hxt1, hits give low values 0.0776 | S. cerevisiae deletion strains, locus YHR129C, strain ARP1, hits give low values 0.0606 | S. cerevisiae deletion strains, locus YHR200W, strain rpn10, hits give low values 0.0742 | S. cerevisiae deletion strains, locus YIL066C, strain RNR3, hits give low values 0.0563 | S. cerevisiae deletion strains, locus YIL073C, strain SPO22, hits give low values 0.112 | S. cerevisiae deletion strains, locus YIL125W, strain kgd1, hits give low values 0.0668 | S. cerevisiae deletion strains, locus YIR030C, strain dcg1, hits give low values 0.104 | S. cerevisiae deletion strains, locus YJL095W, strain BCK1, hits give low values 0.062 | S. cerevisiae deletion strains, locus YJL134W, strain LCB3, hits give low values 0.0681 | S. cerevisiae deletion strains, locus YJL168C, strain set2, hits give low values 0.0842 | S. cerevisiae deletion strains, locus YJL187C, strain SWE1 (second series), hits give low values 0.0613 | S. cerevisiae deletion strains, locus YJR043C, strain POL32, hits give low values 0.0826 | S. cerevisiae deletion strains, locus YJR075W, strain HOC1, hits give low values 0.0841 | S. cerevisiae deletion strains, locus YKL009W, strain mrt4, hits give low values 0.0811 | S. cerevisiae deletion strains, locus YKL068W, hits give low values 0.187 | S. cerevisiae deletion strains, locus YKL085W, strain MDH1 (second series), hits give low values 0.068 | S. cerevisiae deletion strains, locus YKL085W, strain MDH1, hits give low values 0.068 | S. cerevisiae deletion strains, locus YKL190W, strain CNB1, hits give low values 0.0552 | S. cerevisiae deletion strains, locus YKR001C, strain vps1, hits give low values 0.062 | S. cerevisiae deletion strains, locus YLR039C, strain RIC1, hits give low values 0.0869 | S. cerevisiae deletion strains, locus YLR058C, strain SHM2, hits give low values 0.0598 | S. cerevisiae deletion strains, locus YLR102C, strain apc9, hits give low values 0.0693 | S. cerevisiae deletion strains, locus YLR262C, strain YPT6, hits give low values 0.103 | S. cerevisiae deletion strains, locus YLR268W, strain sec22, hits give low values 0.0915 | S. cerevisiae deletion strains, locus YLR330W, strain CHS5, hits give low values 0.0559 | S. cerevisiae deletion strains, locus YLR342W, strain FKS1 (second series), hits give low values 0.0702 | S. cerevisiae deletion strains, locus YLR371W, strain rom2, hits give low values 0.0664 | S. cerevisiae deletion strains, locus YLR418C, strain cdc73, hits give low values 0.101 | S. cerevisiae deletion strains, locus YML016C, strain PPZ1, hits give low values 0.0511 | S. cerevisiae deletion strains, locus YML032C, strain rad52, hits give low values 0.0688 | S. cerevisiae deletion strains, locus YML124C, strain tub3, hits give low values 0.117 | S. cerevisiae deletion strains, locus YMR078C, strain ctf18, hits give low values 0.0734 | S. cerevisiae deletion strains, locus YMR223W, strain ubp8, hits give low values 0.0801 | S. cerevisiae deletion strains, locus YMR307W, strain GAS1, hits give low values 0.114 | S. cerevisiae deletion strains, locus YNL067W, strain RPL9B, hits give low values 0.093 | S. cerevisiae deletion strains, locus YNL128W, strain TEP1, hits give low values 0.0726 | S. cerevisiae deletion strains, locus YNL153C, strain GIM3, hits give low values 0.0573 | S. cerevisiae deletion strains, locus YNL233W, strain BNI4, hits give low values 0.0603 | S. cerevisiae deletion strains, locus YNL250W, strain rad50, hits give low values 0.0963 | S. cerevisiae deletion strains, locus YNL271C, strain bni1, hits give low values 0.129 | S. cerevisiae deletion strains, locus YNL298W, strain CLA4, hits give low values 0.0669 | S. cerevisiae deletion strains, locus YNL307C, strain MCK1, hits give low values 0.0674 | S. cerevisiae deletion strains, locus YNR052C, strain pop2, hits give low values 0.0752 | S. cerevisiae deletion strains, locus YOL006C, strain TOP1, hits give low values 0.114 | S. cerevisiae deletion strains, locus YOL012C, strain htz1 0.149 | S. cerevisiae deletion strains, locus YOL147C, strain pex11, hits give low values 0.0612 | S. cerevisiae deletion strains, locus YOR061W, strain CKA2, hits give low values 0.0522 | S. cerevisiae deletion strains, locus YOR069W, strain VPS5, hits give low values 0.0556 | S. cerevisiae deletion strains, locus YOR136W, strain idh2, hits give low values 0.077 | S. cerevisiae deletion strains, locus YOR144C, strain elg1, hits give low values 0.0719 | S. cerevisiae deletion strains, locus YOR184W, strain ser1, hits give low values 0.0768 | S. cerevisiae deletion strains, locus YOR316C, strain cot1, hits give low values 0.0738 | S. cerevisiae deletion strains, locus YPL055C, strain LGE1, hits give low values 0.0696 | S. cerevisiae deletion strains, locus YPL241C, strain CIN2, hits give low values 0.0593 | S. cerevisiae deletion strains, locus YPR119W, strain clb2, hits give low values 0.0659 | S. cerevisiae deletion strains, locus YPR141C, strain kar3, hits give low values 0.106 | S. cerevisiae deletion strains, locus YPR163C, strain tif3, hits give low values 0.0746 | S. cerevisiae deletion strains, locus YPR167C, strain met16, hits give low values 0.0654 | S. cerevisiae deletion strains, strain wtn01, hits give low values 0.107 | S. cerevisiae strains, strain wild type, hits give low values 0.0526
